Screening data: PubChem, National Center for Advancing Translational Sciences (NCATS)
DT40 TDP1 no CPT = qHTS for Inhibitors of human tyrosyl-DNA phosphodiesterase 1 (TDP1): qHTS in cells in absence of CPT. DT40 Tdp1-/- hTDP1 cells, no CPT, ATP luminescence, 48 h. Potency, µM (doses to about 46.2 µM), for the others: at the highest dose activity change, negative = growth inhibition, hits mostly inhibitors. 420,000 compounds, 15% hits; further: potency means the concentration at half of the fitted maximal effect; nearly all actives have a fitted effect of over 55% in size
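Chicken DT40 Tdp1-/- cells complemented with human TDP1, screened without camptothecin (DMSO vehicle only), 400 cells/well. Compounds pin-transferred, cells incubated at 37 °C for at least 48 hr. Growth read as ATP-dependent luminescence (CellTiter-Glo, 30 min at RT).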
IL1B secr inh = inflammasome signaling inhibition, IL-1 beta readout | THP-1 LPS/ATP IL-1B secretion, AlphaLISA, 16 h; stronger effect = lower value | activity change, % at 57.5 µM | 360,000 compounds, 4.7% hits | AID 743279; in the data active means activity change below about -50%; inconclusive means mostly about -30% to -49%
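THP-1 cells pretreated 1 hr with compounds (up to 57.5 uM final), then stimulated with LPS (250 ng/mL final) plus ATP (1.25 mM final); secreted IL-1B measured by AlphaLISA after 16 hr, decreased signal indicating inhibition.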
HT1080-NT tox = kills 2HG-producing HT-1080-NT fibrosarcoma cells; 360,000 compounds, 1.6% hits; HT-1080-NT fibrosarcoma viability, CellTiter-Glo ATP luminescence, 48 h; Potency, µM (highest dose often 46.1 µM), without a hit: at the highest dose activity, negative = less viability, usual class: cytotoxic;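 further: NT is the 2HG producing partner of a matched IDH1 knockdown line; potency means the concentration at half of the fitted maximal effect; 0% = DMSO-treated cells and -100% = media-only wells without cells; nearly all actives have a fitted effect of over 55% in size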
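Toxicity toward the 2HG-producing NT line was scored as %Activity, normalised to DMSO and no-cell wells, from CellTiter-Glo luminescence after 48 hours' treatment.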
ELG1 DNA repair = blocks ELG1-dependent DNA repair in HEK293T cells. HEK293T ELG1-luciferase reporter, luminescence, 16 h; DNA damage induced by 5-fluorouridine. Potency, µM (doses to about 46.1 µM), inactives show top-dose activity change, negative = inhibition, hits mostly inhibitors. 330,000 compounds, 2.3% hits; further: potency means the concentration at half of the fitted maximal effect; nearly all actives have a fitted effect of over 55% in size
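Reporter activity after DNA damage by 5-fluorouridine is monitored. Compound-treated cells incubate 16 hr at 37 °C, then ONE-Glo is added for 30 min before luminescence reading.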
HT1080 IDH1KD tx = toxicity to HT-1080 IDH1 knockdown cells (counter line); HT-1080 IDH1 knockdown viability, ATP luminescence, 48 h; Potency, µM (titrated, usually from 46.1 µM), for the others: top-dose activity, negative = toxicity, actives largely listed as cytotoxic; 360,000 compounds, 2% hits; AID 686971;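 further: potency means the concentration at half of the fitted maximal effect; 0% = DMSO wells and -100% = cell-free medium wells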
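Luminescent ATP read-out (CellTiter-Glo, 10 min at room temperature) after 48 h compound exposure at 37 °C gave viability of IDH1-knockdown HT-1080 cells. Activity was normalised to DMSO and cell-free wells, then fitted as concentration-response curves.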
DT40 TDP1 CPT = growth inhibition of DT40 Tdp1-/-;hTDP1 cells with camptothecin (screen for TDP1 inhibitors) | chicken DT40 Tdp1-/-;hTDP1 cells + 20 nM CPT, ATP luminescence, 48 h | Potency, µM (top dose mostly 46.2 µM), inactives show top-dose activity change, negative = growth inhibition, actives largely listed as inhibitors | 420,000 compounds, 12% hits; further: potency means the concentration at half of the fitted maximal effect; nearly all actives have a fitted effect of over 55% in size
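Cell growth measured by CellTiter-Glo luminescence after a minimum 48 h, 37 C compound exposure with 20 nM CPT in Tdp1-knockout DT40 cells stably expressing hTDP1, seeded 400/well; qHTS titration format.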
ELG1 FLuc counter = luciferase inhibition in cell-free luciferin readout for ELG1 hits; cell-free firefly luciferase luminescence counter-screen, ViewLux; Potency, µM (doses to about 46.1 µM), inactives show top-dose activity change, negative = inhibition, actives largely listed as inhibitors; shares compounds with ELG1 DNA repair; 350 compounds, 3% hits; further: potency means the concentration at half of the fitted maximal effect
ELG1-Luc inh = confirmation of human ELG1-dependent DNA repair inhibitors. shares compounds with ELG1 DNA repair. HEK293T ELG1-luciferase levels, luminescence; cells co-treated with 5-fluorouridine. Potency, µM (series often up to 46.1 µM), without a hit: at the top dose activity change, negative = inhibition, usual class: inhibitors. 670 compounds, 68% hits. AID 624248; further: potency means the concentration at half of the fitted maximal effect; nearly all actives have a fitted effect of over 55% in size
Target sequence (Q96QE3 whole entry, looked up): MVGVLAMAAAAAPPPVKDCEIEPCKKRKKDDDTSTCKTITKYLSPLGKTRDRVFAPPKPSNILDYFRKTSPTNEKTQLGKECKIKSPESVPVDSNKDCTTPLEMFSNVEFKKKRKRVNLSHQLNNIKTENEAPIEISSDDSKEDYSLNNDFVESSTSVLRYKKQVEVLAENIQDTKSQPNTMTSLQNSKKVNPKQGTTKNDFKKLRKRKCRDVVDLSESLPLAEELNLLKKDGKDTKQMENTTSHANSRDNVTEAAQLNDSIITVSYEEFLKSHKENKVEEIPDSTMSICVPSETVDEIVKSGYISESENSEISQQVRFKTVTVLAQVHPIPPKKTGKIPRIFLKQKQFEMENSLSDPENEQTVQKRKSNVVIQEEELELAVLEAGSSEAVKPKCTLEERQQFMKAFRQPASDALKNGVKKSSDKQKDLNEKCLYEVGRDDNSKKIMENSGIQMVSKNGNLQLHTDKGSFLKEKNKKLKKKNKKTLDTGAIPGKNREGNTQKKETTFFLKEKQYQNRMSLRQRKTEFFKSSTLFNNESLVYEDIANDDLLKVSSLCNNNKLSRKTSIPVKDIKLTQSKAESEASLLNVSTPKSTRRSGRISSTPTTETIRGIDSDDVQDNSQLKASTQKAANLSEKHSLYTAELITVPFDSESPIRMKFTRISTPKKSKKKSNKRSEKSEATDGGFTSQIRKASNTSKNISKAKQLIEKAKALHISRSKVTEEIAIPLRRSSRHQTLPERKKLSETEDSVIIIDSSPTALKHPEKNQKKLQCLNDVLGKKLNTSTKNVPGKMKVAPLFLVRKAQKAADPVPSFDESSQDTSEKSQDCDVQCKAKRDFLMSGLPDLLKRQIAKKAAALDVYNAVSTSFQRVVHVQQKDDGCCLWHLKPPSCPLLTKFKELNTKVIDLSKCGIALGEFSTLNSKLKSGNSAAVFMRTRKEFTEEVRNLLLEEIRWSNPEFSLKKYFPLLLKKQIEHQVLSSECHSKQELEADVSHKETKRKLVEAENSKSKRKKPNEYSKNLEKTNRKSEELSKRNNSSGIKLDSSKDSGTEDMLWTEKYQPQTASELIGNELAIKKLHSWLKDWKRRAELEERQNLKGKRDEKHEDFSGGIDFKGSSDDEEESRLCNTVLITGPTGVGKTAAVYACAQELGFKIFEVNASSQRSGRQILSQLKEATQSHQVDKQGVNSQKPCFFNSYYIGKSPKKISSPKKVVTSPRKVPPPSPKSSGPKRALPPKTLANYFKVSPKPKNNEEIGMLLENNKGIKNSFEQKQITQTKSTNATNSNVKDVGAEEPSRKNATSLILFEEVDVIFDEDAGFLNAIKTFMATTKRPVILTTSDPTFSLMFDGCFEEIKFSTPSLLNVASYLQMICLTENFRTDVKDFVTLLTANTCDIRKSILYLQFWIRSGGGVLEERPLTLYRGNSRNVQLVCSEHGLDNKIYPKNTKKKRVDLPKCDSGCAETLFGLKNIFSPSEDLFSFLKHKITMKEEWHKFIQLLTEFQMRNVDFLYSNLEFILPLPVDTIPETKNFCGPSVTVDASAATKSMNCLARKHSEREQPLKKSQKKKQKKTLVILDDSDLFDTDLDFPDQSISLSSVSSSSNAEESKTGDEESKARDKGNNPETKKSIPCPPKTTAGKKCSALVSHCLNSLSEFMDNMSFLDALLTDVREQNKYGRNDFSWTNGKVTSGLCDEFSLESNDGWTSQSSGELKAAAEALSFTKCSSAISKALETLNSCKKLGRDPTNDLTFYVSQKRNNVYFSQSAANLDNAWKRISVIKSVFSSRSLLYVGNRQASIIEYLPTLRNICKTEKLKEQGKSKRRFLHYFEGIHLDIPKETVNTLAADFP
ELG1-Luc MMS = MMS-stimulated human ELG1 repair inhibition, confirmed; shares compounds with ELG1 DNA repair; HEK293T luciferase-tagged ELG1 level, MMS stimulated; Potency, µM (doses to about 46.1 µM), for the others: at the top dose activity change, negative = inhibition, most hits filed as inhibitors; 670 compounds, 53% hits; further: potency means the concentration at half of the fitted maximal effect; nearly all actives have a fitted effect of over 60% in size
ELG1 5FU viab = confirmation of ELG1 repair inhibitors: viability with 5FU | Potency, µM (doses to about 46.1 µM), without a hit: at the top dose activity change, negative = viability loss, actives largely listed as cytotoxic | cell viability with 5-FU, ELG1-dependent repair | 670 tested, under 10 active | shares compounds with ELG1 DNA repair | AID 624250;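 further: ELG1-luc HEK293T cells cotreated with 5-fluorouridine at 10 µM final; potency means the concentration at half of the fitted maximal effect; viability measured 16 h after compound addition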
ELG1 MMS cell = confirmation of ELG1 repair inhibitors: viability with MMS; 670 compounds, 33% hits; shares compounds with ELG1 DNA repair; Potency, µM (top dose mostly 46.1 µM), for the others: at the highest dose activity change, negative = viability loss, actives largely listed as cytotoxic; Cell viability with MMS, ELG1-dependent DNA repair; AID 624251;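 further: ELG1-luc HEK293T cells co-treated with 10 µM MMS; potency means the concentration at half of the fitted maximal effect; viability read 16 h after compound addition; nearly all actives have a fitted effect of over 60% in size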
ELG1 unstim viab = affects unstimulated cell viability, ELG1 hit counter-screen; shares compounds with ELG1 DNA repair; cell viability counter-screen, unstimulated, luminescence; Potency, µM (series often up to 45.9 µM), for inactives: at the highest dose activity change, negative = loss of viability, usual class: cytotoxic; 900 compounds, 8% hits; AID 624252;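 further: potency means the concentration at half of the fitted maximal effect; compound exposure lasted 16 hours before reading; nearly all actives have a fitted effect of over 55% in size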
FLuc biochem = counter-screen for ELG1 repair inhibitors: firefly luciferase inhibition. 350 compounds, 10% hits. purified firefly luciferase, luminescence counter-screen. Potency, µM (top dose mostly 57.5 µM), inactives show top-dose activity, negative = inhibition, usual class: inhibitors. AID 624253. shares compounds with ELG1 DNA repair; further: potency means the concentration at half of the fitted maximal effect
Active calls of the source: *; i = inactive; ? = inconclusive; / = not tested or not shown; [ ] = another dose, or the depositor's remark. Sampled rows, rich in hits. Any-hit rate of the full collection: about 19%. Unless noted, the call rests on the fitted dose curve; in most records, active means well fitted curve in the direction sought with a large enough effect; inconclusive means small, poorly fitted or top-dose-only effect, or another doubt; inactive means no such curve, though single readings can be large; an effect the other way counts as inactive or inconclusive. Unless noted, on the % scale 0 is the no-effect control and ±100 the full control effect.

SMILES	DT40 TDP1 no CPT	IL1B secr inh	HT1080-NT tox	ELG1 DNA repair	HT1080 IDH1KD tx	DT40 TDP1 CPT	ELG1 FLuc counter	ELG1-Luc inh	ELG1-Luc MMS	ELG1 5FU viab	ELG1 MMS cell	ELG1 unstim viab	FLuc biochem
O=C(NCc1ccco1)c1ccc(CS(=O)Cc2ccc(Cl)cc2)o1 (stereo not drawn)	-3.6%	-17.5	-4.3%	6.5%	-2.4%	-2.3%	/	/	/	/	/	/	/
Cn1c(=O)c2[nH]c(CN(Cc3ccccc3)Cc3ccccc3)nc2n(C)c1=O	14.6µM*	24.0	0.7%	4.11µM*	0.5%	10.3µM*	/	7.91µM*	?	-9.2%	?	?	/
C[C@@H]1CN([C@H](C)CO)S(=O)(=O)c2ccc(Br)cc2O[C@H]1CN(C)C(=O)Cc1ccccn1	?	16.7	3.7%	/	1.9%	11.1%	/	/	/	/	/	/	/
CCN(c1cccc(C)c1)S(=O)(=O)c1cn(CC(=O)OC)c2ccc([N+](=O)[O-])cc12	-17.5%	7.2	3.0%	-8.5%	1.1%	-12.1%	/	/	/	/	/	/	/
CCN1CCN(C(=O)C(C)Oc2ccc(S(=O)(=O)N3CCCC3)cc2C(N)=O)CC1 (stereo not drawn)	-0.1%	-4.2	-0.8%[9.24 µM]	?	11.0%	0.3%	/	/	/	/	/	/	/
CCOc1ccc(C(C(=O)NCC2CCCO2)N(Cc2cccs2)C(=O)c2snc(C(N)=O)c2N)cc1 (stereo not drawn)	9.2µM*	9.1	-1.6%	4.61µM*	24.6%	23.1µM*	/	7.91µM*	7.91µM*	-11.8%	?	?	/
COc1ccc(CCN2C(=O)C3C4C=CC(C3C2=O)C2C(=O)N(CCc3ccc(OC)c(OC)c3)C(=O)C42)cc1OC (stereo not drawn)	?	-4.4	-18.1%	3.26µM*	-16.3%	10µM*	/	?	6.28µM*	-2.8%	4.99µM*	?	/
CC(C)(C)c1nnc(N/N=C/c2ccccc2)n(N)c1=O	?	-6.7	5.5%	-12.0%	1.5%	-0.7%	/	/	/	/	/	/	/
Cc1cccc(/C=C/c2onc(C)c2S(=O)(=O)N2CCC(C(=O)N3CCCCC3)CC2)c1	18.4µM*	-15.1	-1.5%	2.91µM*	-8.1%	29.1µM*	/	2.23µM*	?	?	1.4%	-13.9%	/
Cc1ccc(S(=O)Cc2nc(-c3ccc(C(=O)NCc4cccc(C)c4)cc3)oc2C)cc1 (stereo not drawn)	?	/	/	/	/	10.1%	/	/	/	/	/	/	/
Cn1cc(S(=O)(=O)N2CCCC2)cc1C(=O)Nc1ccc(F)cc1F	-5.5%	/	/	/	/	?	/	/	/	/	/	/	/
CC1(C)Cc2c(c(N3CCOCC3)nc3sc4c(=O)[nH]cnc4c23)CS1	?	23.6	-3.3%	-6.5%	6.0%	?	6.0%	14.1µM*	6.4%	?	12.7%	-5.5%	2.8%
O=C(COC(=O)c1cc2ccccc2o1)NCc1ccco1	-2.6%	4.3	-0.6%	9.6%	-1.6%	0.2%	/	/	/	/	/	/	/
COc1ccc(-c2csc3ncnc(N4CCN(S(=O)(=O)c5cccs5)CC4)c23)cc1	?	2.0	-12.6%	?	-10.1%	?	/	/	/	/	/	/	/
C=C1C(c2ccc(C)cc2)=CCc2cc(C)cc(C)c21	/	/	/	/	/	/	180.7%	/	/	/	/	?	5.17µM*
CC1CCc2nc(-c3cc4ccc(O)cc4oc3=O)sc2C1 (stereo not drawn)	?	/	/	/	/	-8.5%	52.8%	/	/	/	/	-1.0%	0.184µM*
CCOC(=O)c1c(NC(=O)C[n+]2ccc(N(C)C)cc2)sc(C)c1C	?	-3.1	0.1%	4.11µM*	-1.5%	?	/	0.0%	19.1%	-3.4%	-7.9%	?	/
COc1ccc(C2=Nn3c(nnc3-c3ccncc3)SC2)cc1	?	12.0	-1.3%	2.31µM*	-23.9%	?	-3.1%	6.29µM*	?	-1.7%	-6.2%	-11.5%	-9.6%
Cc1ccc(-c2cc(C(=O)Nc3ccc(SC(F)F)cc3)no2)cc1F	-24.0%	/	/	/	/	?	/	/	/	/	/	/	/
O=C(C1=C[C@H](c2ccc3c(c2)OCO3)C[C@H](OCCCCO)O1)N1CCN(Cc2ccccc2)CC1	?	-7.3	-0.1%	7.5%	2.4%	?	-4.3%	-35.0%	?	-1.1%	?	-6.2%	-5.7%
Cc1cc(C(=O)CSc2nc(N)cc(=O)[nH]2)c(C)n1-c1ccc(OC(F)F)cc1	1.84µM*	-9.1	0.0%	?	?	2.59µM*	/	-6.1%	1.58µM*	-15.7%	1.58µM*	?	/
